Measurements as given in PubChem BioAssay (Tox21).
A number with no mark means an inactive call. The source made the active and inactive calls. Calls come from the whole dose curve; as a rule, active = well fitted activation curve with a large enough effect in the repeat runs; inconclusive = weak or mixed curves; inactive = flat fitted curve, though single readings scatter.

Assay: A CellTox Green Cytotoxicity Assay to monitor cytotoxicity in HEK293 cells - 0 hour (AID 1224869); note: nearly all actives have a fitted effect of over 50% in size
Conditions: CellTox Green fluorescence; series mostly up to 76.8 µM; cytotoxicity: at the top concentration
From the text: National Center for Advancing Translational Sciences [NCATS]
NIH Chemical Genomics Center [NCGC]
U.S. Environmental Protection Agency [EPA]
National Institutes of Environmental Health Sciences [NIEHS]
National Toxicology Program [NTP]
Cell-based models are critical for drug discovery. Determining the natural cytotoxic effects resulting from test compounds is an essential research activity. A CellTox Green Cytotoxicity Assay to monitor cytotoxicity in real time of continues cell culture during 40 hours of the compound treatment was used to screen Tox21 10K library compounds in Hek293 cells. CellTox Green Cytotoxicity Assay is a nonlytic, homogeneous, biofluorescent method to measure cytotoxicity in cell culture after experimental manipulation. The assay system uses a proprietary asymmetric cyanine dye that is excluded from viable cells but preferentially stains the dead cell's DNA. […] Viable cells produce no appreciable increases in fluorescence. Therefore, the fluorescence signal produced by the binding interaction with dead cell DNA is proportional to cytotoxicity.
The mixture of Hek293 cell suspension and reagents were dispensed at 600cells/6 ul/well in 1536-well tissue culture treated black solid bottom plates using a Multidrop dispenser. After the assay plates were incubated at a 37 C/5% CO2 incubator for 5 hours, 23 nL of compounds dissolved in DMSO, positive and negative controls was transferred to the assay plate by a pintool work station. The plates were incubated at 37 C for 40 hours. The fluorescence intensity were measured at 0h, 8h, 16h, 24h, 32h and 40h time points using ViewLux plate reader during compound treatment.
% is set by controls: 0 for no effect and ±100 for the full control effect; potency is the fitted concentration of half-maximal effect.

Row | Structure (SMILES) | cytotoxicity | Potency
1 | COc1cc(CC#N)cc(OC)c1OC | -2.24% [at 35.3 µM] | 
2 | CCOC(=O)c1cn2nc(OP(=S)(OCC)OCC)cc2nc1C | -0.517% | 
3 | O=C(N[C@H]1CN2CCC1CC2)c1ccc2c(c1)OCCO2 | -5.85% | 
4 | Cc1nnc(-c2ccccc2)c(=O)n1N | -1.66% | 
5 | C1CS1 | -1.72% | 
6 | COc1ccc(C(O)(c2cncnc2)C2CC2)cc1 (stereo not given) | -2.17% | 
7 | CC(C)OC(=O)Cc1ccccc1 | -1.08% | 
8 | C=C(Cl)Cl | 0.802% | 
9 | O=C1c2ccccc2C(=O)N1SC(Cl)(Cl)Cl |  | inactive
10 | CCOP(=S)(S)OCC | 1.03% | 
11 | COc1cc(C[C@@H](C)N)c(OC)cc1Br | -1.34% | 
12 | C[C@H]1[C@@H]2Cc3ccc(O)cc3[C@@]1(C)CCN2C | 0.2% [at 200 µM] | 
13 | CC(C)c1ccc(NC(=O)N(C)C)cc1 | 1.03% | 
14 | CCCCCl | 0.773% | 
15 | CCCCOC(=O)CCC(=O)OCCCC | -4.76% | 
16 | CCCCC(CC)COC(=O)c1c(Br)c(Br)c(Br)c(Br)c1C(=O)OCC(CC)CCCC (stereo not given) | -0.136% [at 35.3 µM] | 
17 | O=C(N/N=C/c1ccc([N+](=O)[O-])o1)c1cc([N+](=O)[O-])cc([N+](=O)[O-])c1O | 0.0249% [at 35.3 µM] | 
18 | c1ccc2sc(SNC3CCCCC3)nc2c1 |  | inactive
19 | CCCN(CCOc1c(Cl)cc(Cl)cc1Cl)C(=O)n1ccnc1 |  | inactive
20 | C=CC(C)(CCC=C(C)C)OC(=O)c1ccccc1N (stereo not given) | -0.842% | 

Row | Structure (SMILES) | cytotoxicity | Potency
21 | CC(C)(C)OOC(C)(C)CCC(C)(C)OOC(C)(C)C | -2.75% | 
22 | CC(C)[C@@H](C(=O)O[C@@H](C#N)c1cccc(Oc2ccccc2)c1)c1ccc(Cl)cc1 |  | inactive
23 | CCCCCCCCCCCCN(C)C | 1.4% | 
24 | CCCCCCCCCCCCN=C(N)N | 9.65% [at 2.72 µM] | 
25 | C=CCOC(=O)C(C)(C)OC(=O)c1cc(-n2c(=O)cc(C(F)(F)F)n(C)c2=O)ccc1Cl | -7.98% | 
26 | O=C(O)COc1cc(Cl)c(Cl)cc1Cl |  | inactive
27 | CC(Oc1cc(Cl)c(Cl)cc1Cl)C(=O)O (stereo not given) | -4.98% | 
28 | N#CC(C#N)=Cc1ccc(O)c(O)c1 | 22.6% [at 35.3 µM] | 
29 | CC(C)(C)CC(C)(C)c1ccc(O)cc1 |  | inactive
30 | CC(C)CCON=O | 8.53% | 
31 | O=[N+]([O-])/C=C/c1ccccc1 |  | inactive
32 | O=C(O)c1ccc(=O)[nH]c1 | -7.79% [at 35.3 µM] | 
33 | O=C(O)C(F)(F)C(F)(F)C(F)(F)C(F)(F)C(F)(F)F | -2.12% | 
34 | CC1(C)[C@H](C(=O)O[C@H](C#N)c2cccc(Oc3ccccc3)c2)[C@@H]1C=C(Br)Br |  | inactive
35 | Cc1ccc(N)c(C)c1 |  | inactive
36 | CCOC(=O)NC(O)C(Cl)(Cl)Cl (stereo not given) | -5.67% [at 35.3 µM] | 
37 | CN(C1CCCCC1)C1CCCCC1 | 0.967% | 
38 | CCCCNC(=O)OCC#CI |  | inactive
39 | OCCCl | 2.44% | 
40 | C[C@H](N)[C@H](O)c1ccc(O)c(O)c1 |  | 16.9 µM (active)
